# Laboratory results reported in PubChem BioAssay (NCATS).
# Results filed as inconclusive are left out. Activity calls are given as the source filed them. Calls follow the shape of the dose curve; as a rule, active = well fitted curve in the direction sought with a large enough effect; inconclusive = small, poorly fitted or top-dose-only effect, or another doubt; inactive = no such curve, though single readings can be large; an effect the other way counts as inactive or inconclusive.
# Columns and labels:
# [1] = Quantitative High-Throughput drug screen in 47 multiple myeloma cell lines against the NCATS MIPE library collection: JIM3_ECACC cell viability assay (AID 1918963; also: nearly all actives have a fitted effect of over 35% in size)
# Procedure, shortened: (§1)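 Myeloma cell lines, 500 cells per well, exposed to MIPE 4.0 library compounds for 48 h at 37C, 5% CO2. Viability from ATP by CellTiter-Glo luminescence; normalised to DMSO (100%) and media-only (0%) wells.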
# [2] = Quantitative High-Throughput drug screen in 47 multiple myeloma cell lines against the NCATS MIPE library collection: JIM1_ECACC cell viability assay (AID 1918964)
# Procedure, shortened: (§2)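 Myeloma cells (500 per well) were exposed to MIPE 4.0 compounds by pin transfer and incubated 48 hours at 37C, 5% CO2. Viability was read as ATP by CellTiter-Glo luminescence, normalised to DMSO (100%) and media-only (0%) wells.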
# [3] = Quantitative High-Throughput drug screen in 47 multiple myeloma cell lines against the NCATS MIPE library collection: JJN3_DSMZ cell viability assay (AID 1918966; also: nearly all actives have a fitted effect of over 50% in size)
# Procedure, shortened: as §2
# [4] = Quantitative High-Throughput drug screen in 47 multiple myeloma cell lines against the NCATS MIPE library collection: H1112_PLB cell viability assay (AID 1918967; also: nearly all actives have a fitted effect of over 30% in size)
# Procedure, shortened: as §2
# [5] = Quantitative High-Throughput drug screen in 47 multiple myeloma cell lines against the NCATS MIPE library collection: Karpas25_ECACC cell viability assay (AID 1918968; also: nearly all actives have a fitted effect of over 35% in size)
# Procedure, shortened: as §2
# [6] = Quantitative High-Throughput drug screen in 47 multiple myeloma cell lines against the NCATS MIPE library collection: KMS12BM_JCRB cell viability assay (AID 1918971); also: nearly all actives have a fitted effect of over 35% in size
# Procedure, shortened: (§3)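 We plated 500 myeloma cells per well, pinned in MIPE 4.0 compounds, and incubated for 48 hours at 37C. ATP was then quantified with CellTiter-Glo, with DMSO and media-only wells defining 100% and 0%.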
# [7] = Quantitative High-Throughput drug screen in 47 multiple myeloma cell lines against the NCATS MIPE library collection: NCIH929_DSMZ cell viability assay (AID 1918978); also: nearly all actives have a fitted effect of over 35% in size
# Procedure, shortened: (§4)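 500 cells/well per myeloma line exposed to pinned MIPE 4.0 compounds for 48 h at 37 °C, 5% CO2. Viability read as ATP by CellTiter-Glo luminescence, normalised to DMSO-only (100%) and media-only (0%) wells.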
# [8] = Quantitative High-Throughput drug screen in 47 multiple myeloma cell lines against the NCATS MIPE library collection: OCIMY1_PLB cell viability assay (AID 1918979); also: nearly all actives have a fitted effect of over 35% in size
# Procedure, shortened: as §4
# [9] = Quantitative High-Throughput drug screen in 47 multiple myeloma cell lines against the NCATS MIPE library collection: MM1S_ATCC cell viability assay (AID 1918980); also: nearly all actives have a fitted effect of over 45% in size
# Procedure, shortened: as §4
# [10] = Quantitative High-Throughput drug screen in 47 multiple myeloma cell lines against the NCATS MIPE library collection: MM1R_ATCC cell viability assay (AID 1918981); also: nearly all actives have a fitted effect of over 35% in size
# Procedure, shortened: as §4
# [11] = Quantitative High-Throughput drug screen in 47 multiple myeloma cell lines against the NCATS MIPE library collection: LP1_DSMZ cell viability assay (AID 1918982); also: nearly all actives have a fitted effect of over 35% in size
# Procedure, shortened: as §4
# [12] = Quantitative High-Throughput drug screen in 47 multiple myeloma cell lines against the NCATS MIPE library collection: INA6_PLB cell viability assay (AID 1918965; also: nearly all actives have a fitted effect of over 55% in size)
# Procedure, shortened: as §1
# [13] = Quantitative High-Throughput drug screen in 47 multiple myeloma cell lines against the NCATS MIPE library collection: KMS26_JCRB cell viability assay (AID 1918975); also: nearly all actives have a fitted effect of over 45% in size
# Procedure, shortened: as §3
# [14] = Quantitative High-Throughput drug screen in 47 multiple myeloma cell lines against the NCATS MIPE library collection: KMS27_JCRB cell viability assay (AID 1918970); conditions: KMS27 myeloma cells, CellTiter-Glo ATP viability, 48 h; viability (% of DMSO): at 45.8 µM (top of the series); also: nearly all actives have a fitted effect of over 30% in size
# Procedure, shortened: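 ATP-based viability (CellTiter-Glo luminescence) is measured in cells treated 48 h with approved and investigational drugs at 37 °C. Controls are DMSO-only wells for full viability and media-only wells for none.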
# [15] = Quantitative High-Throughput drug screen in 47 multiple myeloma cell lines against the NCATS MIPE library collection: KMS12PE_JCRB cell viability assay (AID 1918972); also: nearly all actives have a fitted effect of over 30% in size
# Procedure, shortened: as §1
# [16] = Quantitative High-Throughput drug screen in 47 multiple myeloma cell lines against the NCATS MIPE library collection: KMS20_JCRB cell viability assay (AID 1918973); also: nearly all actives have a fitted effect of over 45% in size
# Procedure, shortened: as §2
# [17] = Quantitative High-Throughput drug screen in 47 multiple myeloma cell lines against the NCATS MIPE library collection: MMM1_PLB cell viability assay (AID 1918976); also: nearly all actives have a fitted effect of over 35% in size
# Procedure, shortened: as §4
# [18] = Quantitative High-Throughput drug screen in 47 multiple myeloma cell lines against the NCATS MIPE library collection: MOLP8_DSMZ cell viability assay (AID 1918977); also: nearly all actives have a fitted effect of over 45% in size
# Procedure, shortened: as §4
# [19] = Quantitative High-Throughput drug screen in 47 multiple myeloma cell lines against the NCATS MIPE library collection: KMS21BM_JCRB cell viability assay (AID 1918974); conditions: ATP luminescence, 48 h; viability: at 45.8 µM (top of the series)
# Procedure, shortened: as §2
# Potency is read from the fitted curve at half-maximal effect.
SMILES,Potency [1],Potency [2],Potency [3],Potency [4],Potency [5],Potency [6],Potency [7],Potency [8],Potency [9],Potency [10],Potency [11],Potency [12],Potency [13],Potency [14],Potency [15],Potency [16],Potency [17],Potency [18],Potency [19]
COc1ccc2cc([S+]([O-])Cc3ncc(C)c(OC)c3C)nc2c1,inactive,inactive,inactive,inactive,16600 nM (active),inactive,inactive,inactive,inactive,inactive,inactive,,,,,,,,
O=C(CN1C(=O)C2(CCCC2)NC[C@H]1c1cc(F)cc(F)c1)Nc1ccc2c(c1)C[C@@]1(C2)C(=O)Nc2ncccc21,inactive,18700 nM (active),,inactive,inactive,inactive,inactive,,inactive,inactive,inactive,inactive,inactive,,,,,,
O=C1NCCc2[nH]c(-c3ccncc3)cc21,7430 nM (active),,2090 nM (active),4180 nM (active),2960 nM (active),3720 nM (active),,5900 nM (active),3720 nM (active),2640 nM (active),4180 nM (active),1320 nM (active),3320 nM (active),1320 nM (active),6620 nM (active),2640 nM (active),16600 nM (active),1660 nM (active),
Cc1cnc(Nc2ccc(CN3CCOCC3)cc2)nc1Nc1cccc(S(=O)(=O)NC(C)(C)C)c1,2640 nM (active),,6620 nM (active),3320 nM (active),1320 nM (active),3320 nM (active),1660 nM (active),,5900 nM (active),,5900 nM (active),372 nM (active),13200 nM (active),,,,10500 nM (active),2090 nM (active),
C[C@@H](Oc1ccc2[nH]nc(C=Cc3cnn(CCO)c3)c2c1)c1c(Cl)cncc1Cl,372 nM (active),,8330 nM (active),6620 nM (active),743 nM (active),23500 nM (active),235 nM (active),11800 nM (active),6620 nM (active),2640 nM (active),20900 nM (active),93.5 nM (active),8330 nM (active),inactive,inactive,4180 nM (active),1870 nM (active),,
C=C(C)[C@@H]1CC[C@]2(C)CC[C@]3(C)[C@H](CC[C@@H]4[C@@]5(C)CC[C@H](O)C(C)(C)[C@H]5CC[C@]43C)[C@@H]12,inactive,,inactive,inactive,inactive,inactive,,,,inactive,,inactive,inactive,inactive,inactive,inactive,,inactive,
Nc1nc(=O)n([C@H]2C[C@H](O)[C@@H](CO)O2)cc1F,1320 nM (active),,inactive,inactive,inactive,,16600 nM (active),inactive,7.4 nM (active),inactive,inactive,29.6 nM (active),inactive,41.8 nM (active),59 nM (active),,,,
C=C1C[C@@]2(O)O[C@@]3(C[C@H]2C(C)C)[C@H](C)CC[C@H]13,inactive,,inactive,inactive,,inactive,inactive,inactive,1480 nM (active),inactive,inactive,inactive,,inactive,inactive,inactive,,inactive,
CC(C)Oc1ccc(C(=O)N[C@H](CNC(=O)CN(C)C)Cc2ccc(-c3cn4cccc([C@H](C)O)c4n3)cc2)cc1Cl,209 nM (active),,inactive,,132 nM (active),743 nM (active),,2640 nM (active),6620 nM (active),590 nM (active),,74.3 nM (active),,833 nM (active),469 nM (active),235 nM (active),,,
N[C@H]1CN(c2c(F)cc3c(=O)c(C(=O)O)cn(C4C[C@@H]4F)c3c2Cl)CC12CC2 (stereo not given in full),inactive,inactive,,inactive,,,inactive,inactive,inactive,inactive,inactive,,16600 nM (active),inactive,inactive,,,,
CC(=O)O[C@H]1C[C@@H]2CC[C@H]3[C@H]4C[C@H]([N+]5(C)CCCCC5)[C@@H](OC(C)=O)[C@@]4(C)CC[C@@H]3[C@@]2(C)C[C@H]1N1CCCCC1,inactive,,,inactive,inactive,inactive,inactive,inactive,6620 nM (active),inactive,inactive,inactive,inactive,inactive,inactive,,,,
CCOC(=O)[C@@H](N)Cc1ccc(-c2cc(O[C@H](c3ccc(Cl)cc3-n3ccc(C)n3)C(F)(F)F)nc(N)n2)cc1,20900 nM (active),,18700 nM (active),10500 nM (active),18700 nM (active),20900 nM (active),18700 nM (active),18700 nM (active),2960 nM (active),,,23500 nM (active),18700 nM (active),10500 nM (active),10500 nM (active),,11800 nM (active),11800 nM (active),
CCc1c(O)cc(O)c(C(=O)c2ccc(OCCN3CCOCC3)c(OC)c2)c1CC(=O)N(CCOC)CCOC,833 nM (active),,935 nM (active),14800 nM (active),526 nM (active),1050 nM (active),1050 nM (active),16600 nM (active),1480 nM (active),1180 nM (active),,590 nM (active),833 nM (active),,,526 nM (active),1480 nM (active),,
CO[C@@H]1[C@@H](O)[C@H](O)[C@@H](n2c3c(Cl)cccc3c3c4c(c5c6cccc(Cl)c6[nH]c5c32)C(=O)NC4=O)O[C@@H]1CO,1480 nM (active),,9350 nM (active),418 nM (active),590 nM (active),469 nM (active),,2350 nM (active),372 nM (active),526 nM (active),6620 nM (active),187 nM (active),2640 nM (active),118 nM (active),743 nM (active),,5900 nM (active),2350 nM (active),
CCc1ccc(C(=O)Nc2cc(CN3CCN(C)CC3)cc(C(F)(F)F)c2)cc1C#Cc1cnc2ccnn2c1,7430 nM (active),,20900 nM (active),2640 nM (active),8330 nM (active),14800 nM (active),10500 nM (active),16600 nM (active),16600 nM (active),18700 nM (active),16600 nM (active),4690 nM (active),16600 nM (active),5900 nM (active),5260 nM (active),3720 nM (active),23500 nM (active),18700 nM (active),
CCC(C(=O)O)C1CCC(C)C(C(C)C(O)C(C)C(=O)C(CC)C2OC3(C=CC(O)[C@@]4(CC[C@](C)(C5CC[C@@](O)(CC)C(C)O5)O4)O3)C(C)CC2C)O1 (stereo not given in full),1480 nM (active),,1050 nM (active),8330 nM (active),7430 nM (active),148 nM (active),,5260 nM (active),2350 nM (active),3720 nM (active),4690 nM (active),1660 nM (active),526 nM (active),743 nM (active),743 nM (active),,6620 nM (active),743 nM (active),
C[C@H](CCC(=O)O)[C@H]1CC[C@H]2[C@@H]3[C@H](O)C[C@@H]4C[C@H](O)CC[C@]4(C)[C@@H]3CC[C@]12C,inactive,,,inactive,inactive,inactive,inactive,inactive,inactive,,inactive,inactive,inactive,inactive,inactive,inactive,,inactive,
Cc1cc(Nc2ncc3c(n2)N(C)C(=O)N(c2cc(NC(=O)c4cccc(C(F)(F)F)c4)ccc2C)C3)n(C)n1,2640 nM (active),,1320 nM (active),2640 nM (active),372 nM (active),526 nM (active),,,935 nM (active),1320 nM (active),,469 nM (active),5900 nM (active),1870 nM (active),1050 nM (active),,,296 nM (active),
Cc1cc(O)c2c(c1)C(=O)c1cccc(O)c1C2=O,inactive,,inactive,inactive,inactive,,inactive,inactive,,,inactive,inactive,inactive,inactive,,,,inactive,
CNC(=O)c1ccc(Nc2cc(Nc3ccccc3S(=O)(=O)C(C)C)c3cc[nH]c3n2)nc1,1180 nM (active),,16600 nM (active),4180 nM (active),590 nM (active),16600 nM (active),935 nM (active),,13200 nM (active),,,469 nM (active),18700 nM (active),2090 nM (active),1180 nM (active),935 nM (active),11800 nM (active),10500 nM (active),418 nM (active)
CCCNC(=O)[C@H]1O[C@H]1C(=O)N[C@H](C(=O)N1CCC[C@@H]1C(=O)OC)C(C)CC (stereo not given in full),16600 nM (active),,2960 nM (active),,14800 nM (active),5260 nM (active),,5900 nM (active),2350 nM (active),2350 nM (active),14800 nM (active),16600 nM (active),11800 nM (active),5900 nM (active),6620 nM (active),,16600 nM (active),2640 nM (active),
